“And” between values parts separate entries of the source, which are not always exact repeats. Identical values can stand only once. About 83,000 compounds went through this panel and 20% of them were active in at least one assay; those are over-represented in the sample as a whole.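 Testing used 96-well plates and a 48-hour single-concentration exposure. Example: -40 means 40% of the starting cells died.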 The source made the active and inactive calls. How the source made its calls: active means growth percent below 10; inactive means the rest.
What follows are molecules tested on NCI-H23 lung (assay: NCI-60 one-dose screen, 48 h (100 = growth as untreated, 0 = no growth, -100 = all killed)). Conditions: 10 µM unless noted.
`O=C(CSc1nc2ccccc2c(=O)[nH]1)Nc1ccccc1C(=O)O` was tested, and the growth was 104% (inactive). `Cn1cc(-c2cc(N)n3nc(-c4c[nH]c5ccccc45)cc3n2)c2ccccc21` was tested, and the growth was -73.4% (active). With `Cc1cccc(/C=C/c2ccc(NC(=S)NCCCCN(C)C)cc2)c1` the growth was -99.7% (active). `Cc1ccc(N=Nc2c(N)nn3c(-c4cc5ccccc5oc4=O)ccnc23)cc1` was tested, and the growth was 28% (inactive). In the case of `O=C(Nc1nc2ccccc2s1)Nc1ccccc1Cl`, the growth is reported as 70.5% (inactive). In the case of `COc1ccc(NC(=O)CSc2nnc(-c3ccc(-c4nc5ccc(Cl)cc5[nH]4)cc3)o2)cc1`, the growth is reported as -15.7% (active). For `O=C1Nc2cc(-c3ccc(NS(=O)(=O)c4ccc(C(F)(F)F)cc4)cc3)ccc2/C1=C/c1ccc[nH]1`, the growth was 11% (inactive). With `COc1ccc(Nc2nnc(-c3c[nH]c4ccccc34)o2)cc1` the growth was 82.7% (inactive). For `Cn1cc(-c2cc(N)n3nc(-c4c[nH]c5ccc(F)cc45)cc3n2)c2cccnc21`, the growth was -68.2% (active). In the case of `O=C(NN1C(=O)/C(=C/C=C/c2ccc([N+](=O)[O-])o2)SC1=S)c1ccc([N+](=O)[O-])cc1`, the growth is reported as -88.4% (active). For `CN1C(=O)/C(=C/c2ccco2)S/C1=N/c1nccs1`, the growth was 97.3% (inactive). For `N#C/C(=C/c1ccc([N+](=O)[O-])cc1)c1nnc(NC(=O)c2ccc(-n3c(=O)[nH]c4ccccc4c3=O)cc2)s1`, the growth was 91.9% (inactive). With `O=C(CSc1nnc(-c2ccc(-c3nc4ccc(Cl)cc4[nH]3)cc2)o1)Nc1ccccc1` the growth was -41.5% (active). In the case of `Cc1cccc(NCC(=O)N2CCN(c3ncnc4c3cnn4-c3ccccc3)CC2)c1`, the growth is reported as 58.4% (inactive). For `O=C(N/N=C/c1ccc(Br)o1)c1[nH]c2ccc(Br)cc2c1-c1ccccc1`, the growth was -37% (active). For `CCCCCCCCc1ccc(C(=O)Nc2ccc(C)c(OP(=O)(O)O)c2)cc1`, the growth was 101% (inactive). For `Cn1cc(-c2cc3nc(-c4cn(C)c5ncc(Br)cc45)cc(N)n3n2)c2cc(F)ccc21`, the growth was 15.2% (inactive). For `O=C1Nc2ccccc2/C1=C/C(=O)c1cc2ccccc2oc1=O`, the growth was 93.4% (inactive). For `c1n[nH]cc1-c1nc2ccc3cn[nH]c3c2c2c1CCCC2`, the growth was 90.2% (inactive). For `CN1C(=O)C(O)(CC(=O)c2cc3ccccc3oc2=O)c2ccccc21` (stereo not given), the growth was 93.3% (inactive). In the case of `O=C(CCl)Nc1ccc(C(=O)/C=C/c2cc3ccccc3nc2Cl)cc1`, the growth is reported as -83.6% (active) and 34.9% (inactive). For `Cc1cc(C2(c3cc(C)c(OCC(O)CNc4c(C)n(C)n(-c5ccccc5)c4=O)cc3C(C)C)OC(=O)c3ccccc32)c(C(C)C)cc1OCC(O)CNc1c(C)n(C)n(-c2ccccc2)c1=O` (stereo not given), the growth was 34.7% (inactive). For `Cn1cc(-c2cc(N)n3nc(-c4c[nH]c5ccccc45)cc3n2)c2cc(Br)ccc21`, the growth was -75.2% (active). With `CCC(=O)c1c2c(c3ccc4c5ccccc5ccc4n13)C(=O)c1ccccc1C2=O` the growth was 44.5% (inactive). `CS(=O)(=O)Nc1cc(-c2ccc3ncnc(Nc4ccc(OCc5cccnc5)c(Cl)c4)c3c2)cnc1Cl` was tested, and the growth was -26.9% (active). `Cn1cc(-c2cc(N)n3nc(-c4c[nH]c5ccccc45)cc3n2)c2cc(Cl)ccc21` was tested, and the growth was -70.7% (active). With `COc1ccc(N=Nc2c(N)nn3c(N)c(C#N)c(-c4ccc(C)cc4)nc23)cc1` the growth was 62.9% (inactive). For `COc1ccc(C(=O)/C=C/c2ccc3c(c2)OCCO3)cc1S(N)(=O)=O`, the growth was 73% (inactive). `CCCCC[C@@H]1C/C=C(\C)[C@@H](O)C(C)(C)C(=O)[C@@H](C)/C=C(\C)[C@@H]2C[C@H](O)C[C@](O)(CC(=O)O1)O2` was tested, and the growth was 31% (inactive). In the case of `CC(C)(C)c1ccc(OCc2nc3ccccc3n2-c2cccc(N)c2)cc1`, the growth is reported as 50.1% (inactive) and 100% (inactive). `O=C1/C(=C/c2cnc(-c3ccccc3)s2)SC(=S)N1Cc1ccc2c(c1)OCO2` was tested, and the growth was 47.1% (inactive). With `COc1ccc(NC2=C(I)C(=O)C(C)=C(C)C2=O)cc1` the growth was 32.2% (inactive). In the case of `COc1ccc(-c2nnc3c(/C=C/c4ccc(Br)cc4)nc4ccccc4n23)cc1`, the growth is reported as 29.9% (inactive). `C[C@H]1[C@@H](CC(=O)N[C@@H](Cc2coc3ccccc23)B(O)O)O[C@@H]2OC3(C)CC[C@H]4[C@H](C)CC[C@@H]1[C@@]24O3` was tested, and the growth was 18.6% (inactive). `O=C(NNC(=S)NC(=O)c1ccccc1)c1ccc(OCc2nc3ccc(Cl)cc3[nH]2)cc1` was tested, and the growth was -71.3% (active).
